{"source": "PubChem BioAssay AID463229", "about": "(Broad Institute, 2010)", "note": "Hit rate of the full screen: of about 2,300 compounds, about 2,100 (91%) were called active. The set was probably picked from earlier hits. These entries were drawn from the full list. Measured potencies and affinities stand elsewhere. Unmarked numbers belong to inactive results.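 The calls were made as follows: active = compounds raising the signal whose fitted half-maximal concentration is at or below their top tested dose (cut at about 25 µM in these data); inconclusive = flat fit at 30 to 70% activity, or a poor fit; inactive = the rest.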", "data": [{"test": "ATP level change in INS-1E without cytokines, dose response, counter-screen for beta-cell apoptosis protection project, INS-1E rat cells, ATP luminescence, cherry pick (AID 463229);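 also: 0% = median of neutral control wells and 100% = median of positive control wells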", "conditions": "INS-1E rat beta cells, no cytokines, CellTiter-Glo ATP, 48 h; series mostly up to 26 µM; activity change (ATP luminescence): at the top concentration", "values": [{"smiles": "CCOc1ccc(/C=N/Nc2ccc(Cl)nn2)c(O)c1", "activity change (ATP luminescence)": "13.6%"}, {"smiles": "Cc1cc(C)nc(OC(=O)c2ccc(Cl)cc2Cl)n1", "activity change (ATP luminescence)": "13.3%"}, {"smiles": "Cc1ccc(C(=O)O/N=C/c2c(N3CCOCC3)n(C)c3ccccc23)cc1", "activity change (ATP luminescence)": "-6.85%"}, {"smiles": "Cc1ccc2c(C)ccc(O)c2n1", "activity change (ATP luminescence)": "-15.9%"}, {"smiles": "CCCNC(=O)c1c(N)n(-c2cccc(OC)c2)c2nc3ccccc3nc12", "activity change (ATP luminescence)": "11.9%"}, {"smiles": "CC(=O)Nc1ccc(C2=CC(=O)C[C@H](c3ccc4c(c3)OCO4)C2)cc1", "activity change (ATP luminescence)": "-42.7%"}, {"smiles": "FC(F)(F)c1ccccc1NC(=S)N1CCc2ccccc2C1", "activity change (ATP luminescence)": "142%"}, {"smiles": "Fc1ccc(Oc2nc(-c3ccccn3)nc3ccccc23)cc1", "activity change (ATP luminescence)": "-68.1%"}, {"smiles": "O=C(CCCN1C(=O)/C(=C/c2ccccc2)SC1=S)NCCCn1ccnc1", "activity change (ATP luminescence)": "15.9%"}, {"smiles": "O=[N+]([O-])c1ccc(/C=N/Nc2ccnc3cc(Cl)ccc23)o1", "activity change (ATP luminescence)": "107%"}, {"smiles": "CC1(C(=O)OCC(=O)N2c3ccccc3Sc3ccccc32)CC1(Cl)Cl", "note": "(stereo not drawn)", "activity change (ATP luminescence)": "-6.03%"}, {"smiles": "Nc1ccc2nn(-c3cccc4ccccc34)nc2c1", "activity change (ATP luminescence)": "-43.9%"}, {"smiles": "CC(=O)Cc1cc(O)c2ccccc2c1OC(=O)c1ccc(Br)cc1", "activity change (ATP luminescence)": "22.1%"}, {"smiles": "Cc1cc2cc(CN3C(=O)c4ccccc4C3=O)ccc2n1C", "activity change (ATP luminescence)": "-10.1% [at 12 µM]"}, {"smiles": "Cc1ccc(NC(=O)c2c(-c3c(F)cccc3Cl)noc2C)cc1F", "activity change (ATP luminescence)": "-18.3%"}, {"smiles": "O=C1/C(=N\\S(=O)(=O)c2cccs2)C([n+]2ccc(CCCc3ccccc3)cc2)=C([O-])c2ccccc21", "activity change (ATP luminescence)": "-34.3%"}, {"smiles": "CC(C)(C)c1cc[n+](C2=C([O-])c3ccccc3C(=O)/C2=N\\S(=O)(=O)c2ccccc2)cc1", "activity change (ATP luminescence)": "2.78%"}, {"smiles": "Cc1ccccc1Nc1c(-c2ccccn2)nc2c(C)cccn12", "activity change (ATP luminescence)": "-20.1%"}, {"smiles": "COc1cc(NC2CCCCC2O)c2nc(-c3ccc(Cl)cc3)ccc2c1", "note": "(stereo not drawn)", "activity change (ATP luminescence)": "-33.5%"}, {"smiles": "COc1ccc(NC(=O)CN(C)C(=O)/C=C/c2ccc(S(=O)(=O)N3CCCCCC3)cc2)cc1", "activity change (ATP luminescence)": "1.68%"}, {"smiles": "CC(C)C[C@H]1CN=C(Nc2ccccc2)N1CCC(C)c1ccccc1", "note": "(stereo partly drawn)", "activity change (ATP luminescence)": "13.4%"}, {"smiles": "CCC(CC)C(=O)c1c[nH]c(C(=O)NCc2ccccn2)c1", "activity change (ATP luminescence)": "-14.1%"}, {"smiles": "O=C(Cc1ccc([N+](=O)[O-])cc1)Nc1cccnc1", "activity change (ATP luminescence)": "14.2%"}, {"smiles": "Cc1ccc(C)c(NS(=O)(=O)c2ccc(OCC(=O)NCc3cccnc3)cc2)c1", "activity change (ATP luminescence)": "-6.95%"}, {"smiles": "O=C(NNC(=O)c1ccccc1OCc1ccccc1)c1ccccc1O", "activity change (ATP luminescence)": "92.6%"}, {"smiles": "C/C(=N\\NC(N)=S)c1ccncc1", "activity change (ATP luminescence)": "-12.3%"}, {"smiles": "C/C(Cn1nnc([N+](=O)[O-])n1)=N\\NC(=O)c1ccccc1Cl", "activity change (ATP luminescence)": "53.7%"}, {"smiles": "Clc1ccc(SCc2cc(N3CCOCC3)nc(-c3ccccn3)n2)cc1", "activity change (ATP luminescence)": "-38.8%"}, {"smiles": "CCN(CC)C(=O)C1CCCN(C(=S)Nc2cccc3ccccc23)C1", "note": "(stereo not drawn)", "activity change (ATP luminescence)": "-7.12%"}, {"smiles": "CC(C)(C)C(=O)NC(Nc1cccc2cccnc12)C(Cl)(Cl)Cl", "note": "(stereo not drawn)", "activity change (ATP luminescence)": "-44.1%"}, {"smiles": "CCCOc1ccc2c3c(c(=O)oc2c1OCCC)CCCC3", "activity change (ATP luminescence)": "5.09%"}, {"smiles": "COc1ccc(/C=N/N2CCN(Cc3ccccc3)CC2)cc1", "activity change (ATP luminescence)": "14.5%"}, {"smiles": "C/C(=N\\Nc1nc(C)cc(-c2ccccc2)n1)c1ccc(F)cc1", "activity change (ATP luminescence)": "3.42%"}, {"smiles": "C/C(=N\\Nc1nc(C)cc(-c2ccccc2)n1)c1ccccc1", "activity change (ATP luminescence)": "-42%"}, {"smiles": "C=CC[C@@H](CC(=O)N(CCO)Cc1ccccc1)C(=O)N[C@H](COC(=O)[C@@H](CC=C)CC(=O)OC(C)(C)C)c1ccccc1", "activity change (ATP luminescence)": "-11%"}, {"smiles": "Cc1cc(C)n(-c2nc(NC(C)(C)C)nc(NC(C)(C)C)n2)n1", "activity change (ATP luminescence)": "7.64%"}, {"smiles": "NNC(=S)Nc1ccc(OC(F)(F)F)cc1", "activity change (ATP luminescence)": "-13.7%"}, {"smiles": "COc1ccc(NC(=O)N(C)C[C@H]2Oc3c(NS(=O)(=O)c4ccc(F)cc4)cccc3C(=O)N([C@H](C)CO)C[C@@H]2C)cc1", "activity change (ATP luminescence)": "-3.98%"}, {"smiles": "COC(=O)c1sccc1S(=O)(=O)Nc1ccc(N2CCCCC2)cc1", "activity change (ATP luminescence)": "-9.33%"}, {"smiles": "c1ccc(-c2nnc(CSc3ccc4c(c3)OCCO4)o2)cc1", "activity change (ATP luminescence)": "8.99%"}, {"smiles": "Fc1cccc(Cl)c1-c1nnc2ccc3ccccc3n12", "activity change (ATP luminescence)": "109%"}, {"smiles": "Nc1ccc(Nc2ccccc2)cc1", "activity change (ATP luminescence)": "-6.88%"}, {"smiles": "Cc1ccc(S(=O)(=O)Nc2ccc(C(OC(=O)c3ccccc3[N+](=O)[O-])(C(F)(F)F)C(F)(F)F)cc2)cc1", "activity change (ATP luminescence)": "29.1%"}, {"smiles": "CCN(CC)S(=O)(=O)c1cccc(NC(=O)c2cc(-c3cccs3)nn2-c2ccccc2)c1", "activity change (ATP luminescence)": "-34.7%"}, {"smiles": "c1ccc(N2CCN(CC3CCCCC3)CC2)cc1", "activity change (ATP luminescence)": "0.86%"}, {"smiles": "CCCCOC(=O)c1ccc(NC(c2ccc(C)cc2)P(=O)(OC)OC)cc1", "note": "(stereo not drawn)", "activity change (ATP luminescence)": "-8.14%"}, {"smiles": "Cc1ccc(C2CC(c3cccc(C)c3)n3nc(N)nc3N2)cc1", "note": "(stereo not drawn)", "activity change (ATP luminescence)": "0.0824%"}, {"smiles": "COc1ccc(C2CC(c3cccc(C)c3)n3nc(N)nc3N2)cc1", "note": "(stereo not drawn)", "activity change (ATP luminescence)": "-17.7%"}, {"smiles": "CCOC(=O)CSc1nc2c(c(=O)[nH]1)C(C)(CC)Cc1ccccc1-2", "note": "(stereo not drawn)", "activity change (ATP luminescence)": "12.6%"}, {"smiles": "O=C(O)c1ccc(/C=C2\\SC(=S)N(Nc3ccccc3)C2=O)cc1", "activity change (ATP luminescence)": "-8.76%"}, {"smiles": "CN1N=C(C(C)(C)C)CSC1=Nc1ccccc1", "activity change (ATP luminescence)": "-33.1%"}, {"smiles": "CC(=O)c1c(C)n(CC(=O)NCc2ccco2)c2ccccc12", "activity change (ATP luminescence)": "-41%"}, {"smiles": "Cc1ccc(N2C(=O)CSC2c2cccnc2)c(Cl)c1", "note": "(stereo not drawn)", "activity change (ATP luminescence)": "-1.78%"}, {"smiles": "CN(C)c1ccc(NC(=S)NC23CC4CC(CC(C4)C2)C3)cc1", "activity change (ATP luminescence)": "19.4%"}, {"smiles": "COc1ccccc1NS(=O)(=O)c1cccc(NC(=O)c2[nH]c(C)c(C(C)=O)c2C)c1", "activity change (ATP luminescence)": "-29.7%"}, {"smiles": "O=C(CC1CC2CCC1C2)NCCc1ccc(Cl)cc1", "note": "(stereo not drawn)", "activity change (ATP luminescence)": "-13.3%"}, {"smiles": "CNC(=S)N(Cc1cccs1)Cc1cc2cc(OC)c(OC)cc2[nH]c1=O", "activity change (ATP luminescence)": "-23.9%"}, {"smiles": "CCN(CC)c1ccc(N=Cc2ccccc2[N+](=O)[O-])cc1", "activity change (ATP luminescence)": "-29.5%"}, {"smiles": "CC1CC(=O)N(c2ccc(Br)cc2)C(=O)C1", "activity change (ATP luminescence)": "0.825%"}, {"smiles": "Cn1cccc1/C=N/NC(=O)Cc1cccs1", "activity change (ATP luminescence)": "-5.79%"}, {"smiles": "CCOC(=O)c1sc(SC)c2c1CCC/C2=N/OC", "activity change (ATP luminescence)": "6.05%"}, {"smiles": "COc1cnc(-c2ccccn2)nc1N(C)c1ccccc1", "activity change (ATP luminescence)": "116%"}, {"smiles": "O=C(CCCCC(=O)Nc1ccc(F)cc1F)Nc1ccc(F)cc1F", "activity change (ATP luminescence)": "3.54%"}, {"smiles": "C/C(=N\\Nc1nc(-c2ccccn2)nc2ccccc12)c1ccc(F)cc1", "activity change (ATP luminescence)": "-13.2%"}, {"smiles": "O=C(c1ccc(F)c(S(=O)(=O)N2CCOCC2)c1)N1CCN(c2ccc(F)cc2)CC1", "activity change (ATP luminescence)": "-5.31%"}, {"smiles": "CC1=C(C(=O)OCCNC(=O)c2ccccc2O)C(c2ccccc2[N+](=O)[O-])C(C(=O)OCC2CCCO2)=C(C)N1", "note": "(stereo not drawn)", "activity change (ATP luminescence)": "-5.77% [at 12 µM]"}, {"smiles": "COc1ccc(CN(C)C(=O)c2ccc(NS(=O)(=O)c3ccc(F)cc3)cc2)c(OC)c1OC", "activity change (ATP luminescence)": "-3.83%"}, {"smiles": "CC[C@@H]1C/C=C\\Cc2ccccc2[C@H](C(=O)C[C@@H](O)CC(C)=O)OC1=O", "activity change (ATP luminescence)": "-4.88%"}]}]}
